# Assay results reported in the supplement of paper PMC12282887.
# ± gives the standard deviation of the averaged measurements.
# Assays:
# Test in all cases: promoter activity interaction Z-score (Lux/OD deviation from empty-vector control); higher = stronger promoter induction by the compound
# [1] = test system: E. coli BW25113 acrABp lux reporter
# Summary of the method: (§1)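 Four 1:2 dilutions of each compound were tested in biological duplicates on E. coli BW25113 carrying low-copy luxCDABE promoter reporters, either wild type or deleted for one of three genes. Cultures of 40 µl LB Lennox in 384-well plates were kept at 37°C and read for OD600 and luminescence every 30 min for 12 h. Integration windows were 0–8 h for wild type and 1–9 h for deletion strains, and wells under 10% of the median growth value were discarded. The score is a Z-transformed residual of growth-normalised luminescence relative to a control fit.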
# [2] = test system: E. coli BW25113 micFp lux reporter
# Summary of the method: as §1
# [3] = test system: E. coli BW25113 ompFp lux reporter
# Summary of the method: as §1
# [4] = test system: E. coli BW25113 robp lux reporter
# Summary of the method: as §1
# [5] = test system: E. coli BW25113 soxSp lux reporter
# Summary of the method: as §1
# [6] = test system: E. coli BW25113 tolCp lux reporter
# Summary of the method: as §1
# [7] = 3.2 µg/ml, genetic background: wild type
# [8] = 3.2 µg/ml, genetic background: ΔmarA
# [9] = 3.2 µg/ml, genetic background: Δrob
# [10] = 3.2 µg/ml, genetic background: ΔsoxS
# [11] = 6.3 µg/ml, genetic background: wild type
# [12] = 6.3 µg/ml, genetic background: ΔmarA
# [13] = 6.3 µg/ml, genetic background: Δrob
# [14] = 6.3 µg/ml, genetic background: ΔsoxS
# [15] = 12.7 µg/ml, genetic background: wild type
# [16] = 12.7 µg/ml, genetic background: ΔmarA
# [17] = 12.7 µg/ml, genetic background: Δrob
# [18] = 12.7 µg/ml, genetic background: ΔsoxS
# [19] = 25.3 µg/ml, genetic background: wild type
# [20] = 25.3 µg/ml, genetic background: ΔmarA
# [21] = 25.3 µg/ml, genetic background: Δrob
# [22] = 25.3 µg/ml, genetic background: ΔsoxS
smiles,measurement,setting,value
Cc1cc(NS(=O)(=O)c2ccc(N)cc2)no1 [Sulfamethoxazole],promoter activity interaction Z-score,[1]; [7],-0.0765 ± 0.27
same,promoter activity interaction Z-score,[1]; [8],0.689 ± 0.77
same,promoter activity interaction Z-score,[1]; [9],-0.221 ± 0.15
same,promoter activity interaction Z-score,[1]; [10],-0.171 ± 0.12
same,promoter activity interaction Z-score,[1]; [11],-0.0766 ± 0.0099
same,promoter activity interaction Z-score,[1]; [12],0.146 ± 0.35
same,promoter activity interaction Z-score,[1]; [13],-0.0332 ± 0.079
same,promoter activity interaction Z-score,[1]; [14],-0.186 ± 0.085
same,promoter activity interaction Z-score,[1]; [15],0.0229 ± 0.067
same,promoter activity interaction Z-score,[1]; [16],0.358 ± 0.25
same,promoter activity interaction Z-score,[1]; [17],0.21 ± 0.21
same,promoter activity interaction Z-score,[1]; [18],0.0418 ± 0.11
same,promoter activity interaction Z-score,[1]; [19],0.696 ± 0.24
same,promoter activity interaction Z-score,[1]; [20],2.36 ± 1.9
same,promoter activity interaction Z-score,[1]; [21],1.91 ± 0.82
same,promoter activity interaction Z-score,[1]; [22],1.07 ± 0.6
same,promoter activity interaction Z-score,[2]; [7],0.243 ± 0.46
same,promoter activity interaction Z-score,[2]; [8],-0.0615 ± 0.078
same,promoter activity interaction Z-score,[2]; [9],0.056 ± 0.14
same,promoter activity interaction Z-score,[2]; [10],-0.0348 ± 0.3
same,promoter activity interaction Z-score,[2]; [11],0.103 ± 0.45
same,promoter activity interaction Z-score,[2]; [12],-0.116 ± 0.015
same,promoter activity interaction Z-score,[2]; [13],0.146 ± 0.091
same,promoter activity interaction Z-score,[2]; [14],0.0657 ± 0.36
same,promoter activity interaction Z-score,[2]; [15],0.21 ± 0.55
same,promoter activity interaction Z-score,[2]; [16],0.0105 ± 0.057
same,promoter activity interaction Z-score,[2]; [17],0.372 ± 0.13
same,promoter activity interaction Z-score,[2]; [18],0.279 ± 0.24
same,promoter activity interaction Z-score,[2]; [19],0.861 ± 0.2
same,promoter activity interaction Z-score,[2]; [20],-0.421 ± 0.013
same,promoter activity interaction Z-score,[2]; [21],0.736 ± 0.28
same,promoter activity interaction Z-score,[2]; [22],0.648 ± 0.11
same,promoter activity interaction Z-score,[3]; [7],1.17 ± 0.96
same,promoter activity interaction Z-score,[3]; [8],0.735 ± 0.72
same,promoter activity interaction Z-score,[3]; [9],0.192 ± 0.73
same,promoter activity interaction Z-score,[3]; [10],0.202 ± 0.47
same,promoter activity interaction Z-score,[3]; [11],0.748 ± 0.53
same,promoter activity interaction Z-score,[3]; [12],0.504 ± 0.34
same,promoter activity interaction Z-score,[3]; [13],0.735 ± 0.12
same,promoter activity interaction Z-score,[3]; [14],0.441 ± 0.62
same,promoter activity interaction Z-score,[3]; [15],1.51 ± 1.2
same,promoter activity interaction Z-score,[3]; [16],1.32 ± 0.24
same,promoter activity interaction Z-score,[3]; [17],1.71 ± 0.49
same,promoter activity interaction Z-score,[3]; [18],1.17 ± 0.39
same,promoter activity interaction Z-score,[3]; [19],2.06 ± 0.7
same,promoter activity interaction Z-score,[3]; [20],2.26 ± 0.076
same,promoter activity interaction Z-score,[3]; [21],3.31 ± 1.6
same,promoter activity interaction Z-score,[3]; [22],1.97 ± 1.8
same,promoter activity interaction Z-score,[4]; [7],0.934 ± 0.15
same,promoter activity interaction Z-score,[4]; [8],0.341 ± 0.082
same,promoter activity interaction Z-score,[4]; [9],0.297 ± 1.1
same,promoter activity interaction Z-score,[4]; [10],-0.129 ± 0.16
same,promoter activity interaction Z-score,[4]; [11],0.764 ± 0.4
same,promoter activity interaction Z-score,[4]; [12],0.234 ± 0.17
same,promoter activity interaction Z-score,[4]; [13],0.557 ± 0.64
same,promoter activity interaction Z-score,[4]; [14],0.243 ± 0.13
same,promoter activity interaction Z-score,[4]; [15],1.5 ± 0.42
same,promoter activity interaction Z-score,[4]; [16],1.47 ± 0.23
same,promoter activity interaction Z-score,[4]; [17],0.701 ± 0.021
same,promoter activity interaction Z-score,[4]; [18],0.407 ± 1.1
same,promoter activity interaction Z-score,[4]; [19],3.24 ± 0.095
same,promoter activity interaction Z-score,[4]; [20],0.76 ± 0.27
same,promoter activity interaction Z-score,[4]; [21],3.24 ± 0.084
same,promoter activity interaction Z-score,[4]; [22],3.15 ± 1.5
same,promoter activity interaction Z-score,[5]; [7],-0.125 ± 0.029
same,promoter activity interaction Z-score,[5]; [8],-0.2505 ± 0.00087
same,promoter activity interaction Z-score,[5]; [9],-0.453 ± 0.05
same,promoter activity interaction Z-score,[5]; [10],-0.491 ± 0.32
same,promoter activity interaction Z-score,[5]; [11],-0.197 ± 0.018
same,promoter activity interaction Z-score,[5]; [12],-0.00904 ± 0.067
same,promoter activity interaction Z-score,[5]; [13],-0.169 ± 0.057
same,promoter activity interaction Z-score,[5]; [14],-0.482 ± 0.4
same,promoter activity interaction Z-score,[5]; [15],-0.385 ± 0.017
same,promoter activity interaction Z-score,[5]; [16],-0.102 ± 0.16
same,promoter activity interaction Z-score,[5]; [17],-0.194 ± 0.12
same,promoter activity interaction Z-score,[5]; [18],-0.0885 ± 0.49
same,promoter activity interaction Z-score,[5]; [19],-0.318 ± 0.11
same,promoter activity interaction Z-score,[5]; [20],-0.113 ± 0.15
same,promoter activity interaction Z-score,[5]; [21],-0.388 ± 0.03
same,promoter activity interaction Z-score,[5]; [22],-0.495 ± 0.81
same,promoter activity interaction Z-score,[6]; [7],1.21 ± 0.56
same,promoter activity interaction Z-score,[6]; [8],-0.16 ± 0.5
same,promoter activity interaction Z-score,[6]; [9],-0.33 ± 1
same,promoter activity interaction Z-score,[6]; [10],-0.705 ± 0.53
same,promoter activity interaction Z-score,[6]; [11],-0.676 ± 0.91
same,promoter activity interaction Z-score,[6]; [12],1.17 ± 0.5
same,promoter activity interaction Z-score,[6]; [13],0.87 ± 0.48
same,promoter activity interaction Z-score,[6]; [14],-0.0792 ± 0.033
same,promoter activity interaction Z-score,[6]; [15],-0.0116 ± 0.8
same,promoter activity interaction Z-score,[6]; [16],0.0751 ± 0.68
same,promoter activity interaction Z-score,[6]; [17],0.998 ± 0.39
same,promoter activity interaction Z-score,[6]; [18],0.466 ± 1
same,promoter activity interaction Z-score,[6]; [19],1.95 ± 0.023
same,promoter activity interaction Z-score,[6]; [20],0.663 ± 1.2
same,promoter activity interaction Z-score,[6]; [21],0.663 ± 0.22
same,promoter activity interaction Z-score,[6]; [22],1.64 ± 0.21
